SARS PLP yeast: SARS-CoV PLP inhibition in yeast; hit rate 0.19% among 330,000; S. cerevisiae expressing SARS-CoV PLpro, growth rescue; Potency, µM (highest dose often 32.9 µM), actives largely listed as activators; calls by dose curve; also: nearly all actives have a fitted effect of over 55% in size
AMA1-RON2 inh: AMA1-RON2 (P. falciparum) interaction inhibition; AlphaScreen AMA1-biotinylated RON2 peptide binding; Potency, µM (doses to about 58.2 µM), usual class: inhibitors; hit rate 0.2% among 360,000; AID 720542; also: nearly all actives have a fitted effect of over 45% in size
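AMA1 (3D7) with his tag at 25 nM final met compounds first, then biotinylated RON2 peptide at 25 nM; detection used donor plus acceptor beads, 10 µg/mL apiece, read by AlphaScreen after 30 min at room temperature.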
Pf growth 96h: inhibits malaria parasite growth, 96 h | Potency, µM (titrated, usually from 28.7 µM), actives largely listed as inhibitors | hit rate 6.9% among 320,000 | AID 504834 | P. falciparum luciferase reporter growth, 96 h
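Parasite growth measured via integrated firefly luciferase reporter in P. falciparum. Infected erythrocytes at 2% hematocrit, 0.05% parasitemia final were treated 96 hours at 37 C under 5% CO2, and luminescence was read.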
Pf growth 48h: P. falciparum growth inhibition at 48 hours (one generation) | Potency, µM (titrated, usually from 28.7 µM), hits mostly inhibitors | hit rate 5.9% among 310,000 | P. falciparum luciferase growth in erythrocytes, 48 h
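Growth was read as firefly luciferase luminescence after a 48 h, 37 C, 5% CO2 exposure of compounds to reporter-bearing P. falciparum cultures (0.1% parasitemia, 2% hematocrit final) in Albumax-supplemented RPMI 1640.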
Hits are given with their value; n = inactive; u = inconclusive; x = no result given; [ ] = remark or other dose. A selection: hits, their analogues and other compounds. The true share with any hit is near 9.4%. Unless noted, calls follow the shape of the dose curve; as a rule, active = well fitted curve in the direction sought with a large enough effect; inconclusive = small, poorly fitted or top-dose-only effect, or another doubt; inactive = no such curve, though single readings can be large; an effect the other way counts as inactive or inconclusive.

SMILES	SARS PLP yeast	AMA1-RON2 inh	Pf growth 96h	Pf growth 48h
CN(C)c1nnnn1Cc1ccccc1	n	n	n	n
CCOC(=O)CSC1=Nc2ccccc2C2=NC(CC(=O)NCc3cccs3)C(=O)N12 (stereo not drawn)	n	n	u	10.4µM
O=Cc1c(NCc2ccc(F)cc2)c2ccccc2[nH]c1=O	n	n	10.4µM	n
CCOc1ccc(Br)cc1S(=O)(=O)Nc1ccccc1N1CCOCC1	n	n	x	8.28µM
COC(=O)CCCCNC(=O)Nc1ccccc1	n	n	n	n
COc1ccc(-c2cn3cccnc3n2)cc1NC(=O)Nc1cc(C)ccc1C	n	x	11.7µM	u
Cc1occc(=O)c1OCc1c(F)cccc1Cl	n	n	n	n
O=C(O)C1=CC2c3ccccc3C1c1ccccc12	n	n	10µM	n
CN(C)CC1CCCCC1C1(O)c2ccccc2CSc2sccc21 (stereo not drawn)	n	n	u	9.28µM
COc1ccc2c(c1)c(C(=O)N/N=C/c1ccc(OC)c(OC)c1)c(C)n2C	n	n	15µM	n
O=C1CCC/C=C\C[C@H](CC(=O)N(CCO)Cc2ccccc2)C(=O)N2CCC[C@@H]2CO1	n	n	x	x
COC(=O)[C@H]1[C@H]2C[C@@H]3c4[nH]c5cc(OC)ccc5c4CCN3C[C@H]2C[C@@H](OC(=O)c2cc(OC)c(OC)c(OC)c2)[C@@H]1OC	x	n	1.65µM	1.47µM
Brc1ccccc1OCCCN1CCCC1	n	n	u	n
CC(NC(=O)CCSc1nc(-c2ccco2)cc(C(F)(F)F)n1)c1ccccc1 (stereo not drawn)	n	n	u	u
O=C(Nc1ccc(S(=O)(=O)N2CCCC2)cc1)c1cc(=O)c2ccccc2o1	n	n	u	n
O=C(Cn1ncc2c3ccccc3n(Cc3cccc(Cl)c3)c2c1=O)N1CCC2(CC1)OCCO2	n	n	4.7µM	4.1µM
COC(=O)C1=C(c2ccccc2OCc2ccccc2)C[C@@H]2CC[C@H]1N2C(=O)NCc1ccc(Cl)cc1	n	n	u	9.3µM
Cc1cc(N2CCN(c3ccccc3)CC2)n2nnnc2n1	n	n	n	n
COc1ccc(CNC(=O)C(=O)NCC(c2ccco2)N2CCOCC2)cc1 (stereo not drawn)	n	n	7.4µM	n
CCN(CCn1cccn1)C(=O)c1cccc(OC2CCN(S(C)(=O)=O)CC2)c1	u	n	10µM	n
CCC(C(=O)O)C1OC(C(C)C(O)C(C)C(=O)C(CC)C2OC3(C=CC(O)C4(CCC(C)(C5CCC(O)(CC)C(C)O5)O4)O3)C(C)CC2C)C(C)CC1C (stereo not drawn)	x	x	0.0338µM	0.0536µM
O=C(CCN1CCCCC1)N/N=C/c1ccc(Br)cc1	n	n	n	n
Clc1cccc(N/N=C(\Cc2nc3ccccc3[nH]2)c2ccccc2)c1	n	n	4.1µM	12µM
COc1ccc(C(=O)/C=C/Nc2ccc(S(=O)(=O)Nc3cccc(C(C)=O)c3)cc2)cc1	n	n	u	u
COC(=O)c1scc(C)c1NC(=O)C1CCCCC1	n	n	n	n
SMILES	SARS PLP yeast	AMA1-RON2 inh	Pf growth 96h	Pf growth 48h
Cc1ccc(NC(=O)c2cc(N3C(=O)C=CC3=O)ccc2N2CCOCC2)cc1	n	n	n	n
COc1cc(/C=C(\C#N)c2nc3ccccc3[nH]2)cc(Br)c1OCc1ccc(F)cc1	n	n	2.1µM	3.7µM
CS(=O)(=O)N(Cc1ccco1)CC(O)Cn1cc(C=O)c2ccccc21 (stereo not drawn)	10µM	n	u	x
S=C(c1ccc2c(c1)OCO2)N1CCCCCC1	n	n	11.7µM	x
COc1ccc(NC(=O)c2cc(=O)c3ccccc3o2)cc1Cl	n	n	n	u
COc1ccc(-c2csc(NNC3=NCCCCC3)n2)cc1	n	n	n	11.7µM
C[C@@H]1Cn2cnc(C(=O)NCc3ccc(CNC(=O)OC(C)(C)C)cc3)c2C(=O)N1	x	n	x	x
NCCC(=O)NC[C@H]1O[C@@H](n2cnc3c(N)ncnc32)[C@H](O)[C@@H]1O	n	n	x	x
Cc1ccc(CSc2nc3c(c(N(C)C)n2)CCCC3)cc1	n	n	u	13.1µM
N#CC1=C(SCc2ccccc2)NC(=O)CC1c1ccco1 (stereo not drawn)	n	n	u	n
CSc1cc(CS(=O)(=O)c2ccccc2)nc(-c2ccccc2)n1	n	n	n	n
CSc1ncccc1C(=O)N1CCN(S(=O)(=O)c2ccc(F)cc2)CC1	n	n	u	n
S=C(NC1CCCCC1)N1CCN(c2ccccn2)CC1	n	n	11.7µM	n
COc1ccc(NC(=O)C(C)Oc2ccc(/C(C)=N\O)cc2)cc1 (stereo not drawn)	n	n	n	u
Cc1ccc(Sc2c(C)nn(C(=O)C3CC3)c2C)cc1	n	n	n	n
CC(C#Cc1c([C@@H](C)Oc2ccccc2)nnn1Cc1ccccc1)Oc1ccccc1 (stereo partly drawn)	n	n	9.3µM	12µM
CCN(CC)CCC(c1ccc(OC)cc1)c1c(O)cc(OC)cc1OC (stereo not drawn)	n	n	1.31µM	1.31µM
Cc1cccc(N2C(=O)C(O)=C(C(=O)c3cccs3)C2c2ccc(C(C)C)cc2)n1 (stereo not drawn)	n	n	n	n
CN(C)CCCN1C(=O)C2CCc3[nH]c4ccccc4c3C2C1=O (stereo not drawn)	n	n	2.94µM	n
S=C1NCCc2ccc(Cl)cc2C1c1ccccc1Cl (stereo not drawn)	n	n	u	12µM
Brc1ccc(C2=Nc3ccccc3C(c3ccncc3)=NN2)cc1	n	n	u	n
CC1CCCC(NC(=O)COC(=O)c2ccc(N(C)C)cc2)C1C (stereo not drawn)	n	n	x	n
C/C(Cn1nnc([N+](=O)[O-])n1)=N\NC(=O)c1cccc(Cl)c1	n	n	11.7µM	u
O=C(OC1CCCCC1)c1ccc2c(c1)C1C=CCC1C(C(=O)O)N2 (stereo not drawn)	n	x	u	n
CC1(C)Cc2c(C#N)c(N3CCN(C(=O)c4ccccc4)CC3)nc(Cc3ccccc3)c2CO1	n	n	x	u
SMILES	SARS PLP yeast	AMA1-RON2 inh	Pf growth 96h	Pf growth 48h
O=c1cc(O)c2sc3nc4c(c(C(F)(F)F)c3c2[nH]1)CCCCC4	n	n	n	2.1µM
C/C=C1\CN2[C@H]3C[C@@]45c6ccccc6N(C)[C@H]4[C@@H]2CC1C3[C@H]5O (stereo partly drawn)	x	n	x	x
O=C(c1ccccc1)N1CCN(CC(O)COC2CCCCC2)CC1 (stereo not drawn)	n	n	n	n
Cc1ccccc1C(=O)N1CCN(c2ccc([N+](=O)[O-])c(NCc3ccco3)c2)CC1	n	n	u	13µM
COCc1cc(=O)[nH]c(Nc2nc3ccc(C)cc3o2)n1	n	u	u	2.94µM
CCN(CC)CCCNC(=O)c1c(O)c2ccccc2n(Cc2ccccc2)c1=O	n	n	n	9.28µM
Cc1nc2ccc([N+](=O)[O-])cc2[nH]1	n	u	n	n
Cc1cc(=O)c2ccccc2n1Cc1ccccc1	n	n	u	n
CCOc1c(Br)cc(CNc2ccc(N3CCN(C(C)=O)CC3)cc2)cc1OC	n	n	u	n
COCCn1c(SCc2csc(-c3ccccc3)n2)nc2ccccc21	n	n	11.7µM	n
COc1ccccc1NC(=O)NNC(=O)COc1ccc2ccccc2c1	n	n	n	n
Cc1ccc(N2CCN(c3ncccc3[N+](=O)[O-])CC2)c(C)c1	n	13µM	n	n
